According to PubChem BioAssay:

target: Alpha-2C adrenergic receptor (Homo sapiens) (UniProt P18825); test: compounds altering alpha2C-coupled GIRK flux – cell-based, HEK293 alpha2C/GIRK1/2, thallium flux, primary screen (AID 624); details: thallium flux BTC fluorescence, at 10 µM, actives lie on both sides;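 note: slope of fluorescence ratio to pre-addition baseline per second over 15 to 24 s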
Sequence (P18825 whole entry, looked up): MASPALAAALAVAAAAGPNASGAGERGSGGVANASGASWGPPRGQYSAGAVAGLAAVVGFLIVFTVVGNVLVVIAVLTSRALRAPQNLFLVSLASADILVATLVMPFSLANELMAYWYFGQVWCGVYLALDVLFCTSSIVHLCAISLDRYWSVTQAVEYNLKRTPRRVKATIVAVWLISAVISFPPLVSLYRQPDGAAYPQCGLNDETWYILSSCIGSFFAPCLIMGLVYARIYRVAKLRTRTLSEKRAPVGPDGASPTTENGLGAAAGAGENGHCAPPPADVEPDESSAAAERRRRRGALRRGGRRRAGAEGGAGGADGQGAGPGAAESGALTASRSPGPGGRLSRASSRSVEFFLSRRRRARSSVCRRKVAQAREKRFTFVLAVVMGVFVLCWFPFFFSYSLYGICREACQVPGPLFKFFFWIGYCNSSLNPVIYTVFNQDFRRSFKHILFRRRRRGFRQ

slope, inactive:
CCOCC(=O)Nc1ccc(S(=O)(=O)N2CCOCC2)cc1 0.00604
Cc1cc(NS(=O)(=O)c2ccc(NC(=O)COc3ccc(Cl)cc3)cc2)no1 0.00576
COc1ccc(C2C(C(C)=O)=C(C)N=c3s/c(=C/c4ccc5c(c4)OCO5)c(=O)n32)cc1 (stereo not given) 0.00398
CCOc1ccc(OCC)c(NS(=O)(=O)c2ccc3c(c2)n(C)c(=O)c(=O)n3C)c1 0.00533
COCCn1nnnc1C(c1ccc(OC)cc1)N1CCN(c2ccccc2F)CC1 (stereo not given) 0.00546
CCOC(=O)Nc1ccc2c(CN3C(=O)NC4(CCCC4)C3=O)cc(=O)oc2c1 0.00554
CCc1ccc(C2CC(c3cccc(OC)c3)n3nc(N)nc3N2)cc1 (stereo not given) 0.00641
CCOC(=O)N1CCC(NC(=O)CCC(=O)N2CC(C)Oc3ccc(Cl)cc32)CC1 (stereo not given) 0.00486
COc1cccc(C2CC(c3ccc(C)cc3)Nc3nc(N)nn32)c1 (stereo not given) 0.0074
CC1=C/C(=C/N(C)c2ccccc2)C(=O)S1 0.0049
CCCN(CCC)C(=O)C1CCN(c2cc(C)nc3c(-c4ccc(OC)c(OC)c4)c(C)nn23)CC1 0.00708
CSc1nc2ccc(S(=O)(=O)N3CCOCC3)cc2s1 0.00411
O=C(CSc1ncn[nH]1)c1ccco1 0.00556
CCNc1ccc2c(Cl)cc(=O)oc2c1 0.00496
Cn1c(N2CCC(C(N)=O)CC2)nc2c1c(=O)n(Cc1ccc(Br)cc1)c(=O)n2C 0.00671
COCCOC(=O)C1=C(C)OC(N)=C(C#N)C1c1ccc2c(c1)OCO2 (stereo not given) 0.00523
COc1ccc(S(=O)(=O)N(CCN2CCOCC2)Cc2cc(OC)ccc2OC)cc1 0.00508
COC(=O)c1nc(N)sc1-c1ccccc1 0.00535
CC(C)C(c1nnnn1C1CCCC1)N1CCN(C(=O)c2ccco2)CC1 (stereo not given) 0.00617
O=C(Nc1ccccc1-c1nc2ccccc2o1)c1ccc2c(c1)OCCO2 0.0146
N#Cc1nc(COc2ccccc2Cl)oc1N1CCCCCC1 0.00512
Cn1c(C(=O)NCCCN2CCN(c3ccc(F)cc3)CC2)cc2c(=O)n(C)c3ccccc3c21 0.00607
Cc1[nH]c(=O)[nH]c(=O)c1S(=O)(=O)N1CCCC(C(=O)NCc2ccco2)C1 (stereo not given) 0.00332
COc1ccc(C(=O)CSc2nc(C)cc(=O)[nH]2)cc1 0.0048
Nc1nc(N2CCN(C/C=C/c3ccccc3)CC2)nc2ccccc12 0.00297
COc1ccc(OC)c(C(=O)c2ccc(C(=O)O)cc2)c1 0.00489
CCOC(=O)N1CCN(C(=O)c2ccc(CS(=O)(=O)c3ccc(OC)cc3)o2)CC1 0.0059
CN1C(=O)C(O)(CC(=O)c2ccc3c(c2)OCO3)c2ccccc21 (stereo not given) 0.00347
O=C(COC(=O)c1cc(S(=O)(=O)N2CCOCC2)cs1)c1ccccc1 0.00656
CN1CCN(S(=O)(=O)c2ccc(NC(=O)c3ccc(F)cc3)cc2)CC1 0.00505
CCOCCCNC(=O)c1cc2sc(Cl)cc2n1CC 0.00603
O=C(Nc1ccc(O)cc1)C1CCCN1S(=O)(=O)c1ccc(F)cc1 (stereo not given) 0.00664
COc1ccc(CCNc2oc(-c3ccco3)nc2C#N)cc1 0.00388
Cc1cc(OCC(O)CN2CCN(CCO)CC2)ccc1C(C)C (stereo not given) 0.00431
CCOC(=O)c1c(N)nn(C(=O)C(C)C)c1-c1ccccc1 0.00581
CCOC(=O)c1cccc(NC(=O)C2CCN(S(=O)(=O)c3cccs3)CC2)c1 0.00624
CCOC(=O)c1cccc(NC(=O)CSc2nc3cccnc3n2C)c1 0.00563
O=C(OCC(=O)c1cccs1)C1=COCCO1 0.00586
CCCc1cc(C(=O)Nc2ccccc2C(=O)OC)no1 0.0059
CCCCOc1ccc(-c2nnn(C(C)(C)C(=O)OC)n2)cc1 0.0068

system: not listed separately; test: blockers of RIG-like receptor reporter activation – cell-based, Sendai virus stimulus, luciferase, 10K MLSCN set, TLR/RLR signaling modifier project, primary screen (AID 602276;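 active = inhibition at or above 50% at 10 µM; inactive = inhibition below 50%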;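 note: firefly luciferase from ISG56 promoter only with Renilla not read in this screen; 0% = Sendai virus plus DMSO and 100% = medium plus DMSO without virus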); details: HEK293 RL24 IRF3 luciferase reporter, at 10 µM, active compounds read high

inhibition, inactive:
CCOCC(=O)Nc1ccc(S(=O)(=O)N2CCOCC2)cc1 12%
Cc1cc(NS(=O)(=O)c2ccc(NC(=O)COc3ccc(Cl)cc3)cc2)no1 13%
COc1ccc(C2C(C(C)=O)=C(C)N=c3s/c(=C/c4ccc5c(c4)OCO5)c(=O)n32)cc1 (stereo not given) 10.2%
CCOc1ccc(OCC)c(NS(=O)(=O)c2ccc3c(c2)n(C)c(=O)c(=O)n3C)c1 10.9%
COCCn1nnnc1C(c1ccc(OC)cc1)N1CCN(c2ccccc2F)CC1 (stereo not given) 14.5%
CCOC(=O)Nc1ccc2c(CN3C(=O)NC4(CCCC4)C3=O)cc(=O)oc2c1 0.299%
CCc1ccc(C2CC(c3cccc(OC)c3)n3nc(N)nc3N2)cc1 (stereo not given) 11.5%
CCOC(=O)N1CCC(NC(=O)CCC(=O)N2CC(C)Oc3ccc(Cl)cc32)CC1 (stereo not given) 7.09%
COc1cccc(C2CC(c3ccc(C)cc3)Nc3nc(N)nn32)c1 (stereo not given) -7.82%
CC1=C/C(=C/N(C)c2ccccc2)C(=O)S1 -17.2%
CCCN(CCC)C(=O)C1CCN(c2cc(C)nc3c(-c4ccc(OC)c(OC)c4)c(C)nn23)CC1 4.7%
CSc1nc2ccc(S(=O)(=O)N3CCOCC3)cc2s1 17.9%
O=C(CSc1ncn[nH]1)c1ccco1 18.7%
CCNc1ccc2c(Cl)cc(=O)oc2c1 4.11%
Cn1c(N2CCC(C(N)=O)CC2)nc2c1c(=O)n(Cc1ccc(Br)cc1)c(=O)n2C 6.03%
COCCOC(=O)C1=C(C)OC(N)=C(C#N)C1c1ccc2c(c1)OCO2 (stereo not given) 5.43%
COc1ccc(S(=O)(=O)N(CCN2CCOCC2)Cc2cc(OC)ccc2OC)cc1 17.2%
COC(=O)c1nc(N)sc1-c1ccccc1 11.7%
CC(C)C(c1nnnn1C1CCCC1)N1CCN(C(=O)c2ccco2)CC1 (stereo not given) -4.43%
O=C(Nc1ccccc1-c1nc2ccccc2o1)c1ccc2c(c1)OCCO2 11.3%
N#Cc1nc(COc2ccccc2Cl)oc1N1CCCCCC1 0.19%
Cn1c(C(=O)NCCCN2CCN(c3ccc(F)cc3)CC2)cc2c(=O)n(C)c3ccccc3c21 6.19%
Cc1[nH]c(=O)[nH]c(=O)c1S(=O)(=O)N1CCCC(C(=O)NCc2ccco2)C1 (stereo not given) -2.81%
COc1ccc(C(=O)CSc2nc(C)cc(=O)[nH]2)cc1 14.8%
Nc1nc(N2CCN(C/C=C/c3ccccc3)CC2)nc2ccccc12 4.65%
COc1ccc(OC)c(C(=O)c2ccc(C(=O)O)cc2)c1 16.7%
CCOC(=O)N1CCN(C(=O)c2ccc(CS(=O)(=O)c3ccc(OC)cc3)o2)CC1 14.8%
CN1C(=O)C(O)(CC(=O)c2ccc3c(c2)OCO3)c2ccccc21 (stereo not given) 4.81%
O=C(COC(=O)c1cc(S(=O)(=O)N2CCOCC2)cs1)c1ccccc1 11.5%
CN1CCN(S(=O)(=O)c2ccc(NC(=O)c3ccc(F)cc3)cc2)CC1 0.12%
CCOCCCNC(=O)c1cc2sc(Cl)cc2n1CC 34.7%
O=C(Nc1ccc(O)cc1)C1CCCN1S(=O)(=O)c1ccc(F)cc1 (stereo not given) 8.7%
COc1ccc(CCNc2oc(-c3ccco3)nc2C#N)cc1 -0.514%
Cc1cc(OCC(O)CN2CCN(CCO)CC2)ccc1C(C)C (stereo not given) 9.34%
CCOC(=O)c1c(N)nn(C(=O)C(C)C)c1-c1ccccc1 -23.8%
CCOC(=O)c1cccc(NC(=O)C2CCN(S(=O)(=O)c3cccs3)CC2)c1 3.96%
CCOC(=O)c1cccc(NC(=O)CSc2nc3cccnc3n2C)c1 -4.22%
O=C(OCC(=O)c1cccs1)C1=COCCO1 -24.9%
CCCc1cc(C(=O)Nc2ccccc2C(=O)OC)no1 -14.6%
CCCCOc1ccc(-c2nnn(C(C)(C)C(=O)OC)n2)cc1 -33.8%
